# Compound activity as filed in PubChem BioAssay.
# AddAB inh: growth inhibition of E. coli expressing H. pylori AddAB, primary screen, AddAB inhibitor project, absorbance; 0.29% of 330,000 active; inhibition, % at 11.9 µM; AID 435030, 2010; in the data active = inhibition above about 12%
# E coli growth-1: E. coli V3065 growth inhibition, primary screen, counter-screen for AddAB inhibitor project, absorbance, OD600. 18 h. inhibition, % at 11.9 µM. 0.27% of 330,000 active. AID 449728, 2010;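 active = inhibition above the campaign's mean inhibition across all tested compounds plus 3 SD, cut at about 9.9% in these data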;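 also: uninfected addAB+ strain grown without phage in ampicillin broth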
# Tat transport: E. coli Tat export inhibitors, primary screen, MC4100, TorA-mCherry reporter, fluorescence, single point | inhibition, % at 10 µM | 0.036% of 340,000 active;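 active = mean replicate inhibition at least 50% and at least half of replicates individually reaching 50%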;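 also: exported cargo escapes ClpAP degradation while cytoplasmic cargo is degraded and loses fluorescence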
# phage Ecoli inh: growth loss of phage-infected E. coli, primary screen, RecBCD inhibitor project, absorbance, with phage, HTS | inhibition, % at 11.9 µM | 0.26% of 360,000 active | AID 651602, 2012; in the data active = inhibition above about 11%
# E coli growth-2: E. coli growth inhibition, primary screen, OD600; 0.21% of 330,000 active; Escherichia coli growth, 23 h; active compounds read low; OD600 absorbance (concentration not given with the values);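 active = OD600 absorbance below the run mean of sample wells minus 3.6 SD, in any replicate, cut at about 0.56 in these data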
# Calb FLC: C. albicans growth inhibition with fluconazole, primary screen, CaCi-2 strain, Alamar Blue fluorescence. AID 1979, 2009. C. albicans CaCi-2 (fluconazole-resistant clinical isolate) + fluconazole, 48 h. 0.57% of 300,000 active. growth inhibition, % (test concentration not listed);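 active = growth inhibition above about 58% in most replicates, limit read from the data, passing the limit was not always enough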;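 also: all wells also contain fluconazole at 8 µg/ml as a sub-toxic cotreatment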
# A number is an active result; i = inactive; nt = no result given. Rows were chosen to be rich in hits. Some 0.9% of all compounds tested hit in one or more screens of this group.
SMILES,AddAB inh,E coli growth-1,Tat transport,phage Ecoli inh,E coli growth-2,Calb FLC
Cn1c(SCC(N)=O)nnc1-c1ccc(C(C)(C)C)cc1,i,i,i,i,i,i
CCN(c1ccccc1)S(=O)(=O)c1ccc(Cl)c(C(=O)NCc2ccco2)c1,i,i,i,i,i,nt
CCc1cc(=O)n2c([nH]c3ccccc32)c1C#N,i,i,i,i,i,i
COc1cc(C=NNC(N)=S)ccc1OCc1ccc(C)cc1,nt,nt,nt,nt,i,nt
COc1ccc(CCn2c(C)cc3c(c2=O)C(c2ccc4c(c2)OCO4)C(C#N)=C(N)O3)cc1OC (stereo not drawn),i,i,i,i,i,109
CCN(c1ccccc1)S(=O)(=O)c1ccc(Cl)c(C(=O)O)c1,i,i,i,i,0.552,i
CCNc1nc(NC(C)C)nc(NC(C)(C)C)n1,i,i,i,i,i,83
CCc1ncc(C)nc1CC,i,i,55,i,i,nt
COC(=O)C1NC(=O)N2C1SC(C)(C)C2C(=O)OC (stereo not drawn),nt,nt,nt,nt,i,nt
C#CCOC1CC(n2ccc(NC(=O)c3ccccc3)nc2=O)OC1CO (stereo not drawn),nt,nt,nt,nt,i,nt
O=C(NCCc1ccc(Cl)cc1)C1CCN(S(=O)(=O)c2cccc3nonc23)CC1,i,i,i,i,i,i
C/C=C/C=NNc1nc(-c2ccc([N+](=O)[O-])cc2)cs1,nt,nt,nt,nt,i,nt
CSc1nc(Cl)c(C#N)c(-c2ccc(C)cc2)n1,i,i,i,i,i,81
OC(c1ccc(F)cc1)c1ncc(-c2ccc(Oc3ccccc3)cc2)[nH]1 (stereo not drawn),nt,nt,nt,i,nt,nt
C=CCn1c(N)nc2ccccc21,i,i,i,i,i,82
O=C1C=C(Nc2ccccc2O)c2ccccc2C1=O,i,i,i,i,0.48,i
CCOC(=O)c1nc(NNC(=O)c2ccc([N+](=O)[O-])cc2)sc1C,i,i,i,i,i,116
CC(=O)N(N=Cc1cccc(C)c1)c1nc(-c2ccc(Br)cc2)cs1,nt,nt,nt,nt,i,nt
O=c1c2cc(Br)ccc2nc(-c2ccccc2)n1O,i,i,i,i,nt,100
Cc1ccc(C2(c3noc(CN4CCC(c5ccncc5)CC4)n3)CCCC2)cc1,i,i,i,i,i,119.3
Cc1ccc(OCCCC(=O)Nc2nc3ccccc3[nH]2)cc1,i,i,i,i,i,110
O=C(CSc1ccc(-c2ccccc2)nn1)c1ccccc1,i,i,i,i,i,i
CC1C=C(C(=O)NCc2nc3ccccc3[nH]2)OC(OCCCCO)C1 (stereo not drawn),nt,nt,nt,nt,i,nt
CCN(c1ccccc1)S(=O)(=O)c1ccc(Cl)c(NC(=O)CN(C)C2CCN(C)CC2)c1,i,i,i,i,nt,77.8
CC(O)Cc1cn(CC(=O)NCCCCCCCCCCC(=O)N2CCNCC2)nn1 (stereo not drawn),nt,nt,nt,nt,i,nt
SMILES,AddAB inh,E coli growth-1,Tat transport,phage Ecoli inh,E coli growth-2,Calb FLC
O=[N+]([O-])c1ccc(O)c(C=Nc2cccc3ccccc23)c1,i,i,i,i,i,i
CC1CCN(c2ccccc2NC(=O)c2ccc([N+](=O)[O-])o2)CC1,i,i,i,i,i,i
CN(C)C1CCN(Cc2cc(COCc3ccccc3)c3cccnc3c2O)C1 (stereo not drawn),i,10,i,nt,nt,nt
COc1ccc(-c2ccc(=O)n(CC(=O)Nc3cccc(O)c3)n2)cc1OC,i,i,i,i,i,111
c1ccc2c(c1)CCN(c1ncnc3c1[nH]c1ccccc13)C2,i,i,i,i,i,92.4
COc1ccc(OC)c(-n2c(CN3CCC(C(N)=O)CC3)nc3ccccc3c2=O)c1,i,i,i,i,i,117.3
CC(CC(=O)NC1CCCC1)=NNC(=O)C1CCCCC1,nt,nt,nt,nt,i,nt
COC(=O)NC1CC2C3CCC4CC(OC)CC[C@]4(C)C3CC[C@@]12C (stereo partly drawn),nt,nt,nt,nt,i,nt
CCc1ccc(NC(=O)CCCOc2cc(=O)n(C)c3ccccc23)cc1,nt,nt,nt,i,nt,nt
Cc1ccccc1Nc1nc(NCc2ccco2)c2ccccc2n1,i,i,i,i,0.49,i
O=C(Nc1nc2c(Cl)cccc2s1)c1ccc([N+](=O)[O-])o1,i,i,i,i,0.5,i
CC(Nc1c([N+](=O)[O-])c(=O)oc2ccccc12)C(Cl)c1ccccc1 (stereo not drawn),i,i,i,i,i,i
O=[N+]([O-])c1cc(Cl)cc(/C=N/NC(=S)Nc2ccc(S(=O)(=O)N3CCOCC3)cc2)c1O,i,i,i,i,nt,109
O=C1NN(c2ccc(Cl)c(Cl)c2)C(=O)/C1=C/c1ccc(-c2ccccc2C(=O)O)o1,nt,nt,i,i,i,81
COc1ccc(C(=O)On2c(-c3ccc(Br)cc3)nc3ccccc3c2=O)cc1,i,i,i,i,i,104
CCOC(=O)N1CCN(C(=O)c2cn(CC)c3cc(N4CCN(C)CC4)c(F)cc3c2=O)CC1,101,100,nt,nt,nt,i
CCc1ccc(Nc2c([N+](=O)[O-])c(=O)oc3ccccc23)cc1,i,i,i,i,i,i
Cc1ccc(C(=O)C[n+]2cc(-c3ccc(C)cc3)n3c2CCCCC3)cc1,i,i,i,i,i,88
COCC1=C(C(=O)OC(C)OC(=O)OC(C)C)N2C(=O)C(NC(=O)C(=NOC)c3csc(N)n3)C2SC1 (stereo not drawn),nt,nt,nt,nt,0.28,nt
O=C(Nc1nonc1NC(=O)c1cccs1)c1cccs1,i,i,i,i,i,85
O=C(CCl)N(c1ccc(Cl)cc1)c1c[nH]c2ccccc12,i,i,i,i,i,113.3
O=S(=O)(N=C(c1ccccc1)N1CCOCC1)c1ccc(Br)cc1,nt,nt,nt,nt,i,nt
Cc1ccc(C2CC2C(=O)NNC(=S)Nc2cccc(Cl)c2)cc1 (stereo not drawn),i,i,i,i,i,112
Cc1ccc(O)c(N=Cc2cc(Cc3ccccc3)cc([N+](=O)[O-])c2O)c1,nt,nt,i,i,i,98
Cc1cc(C)c2c(c1)C(=NNC(=O)c1ccc(O)cc1)CCC2,nt,nt,nt,nt,i,nt
SMILES,AddAB inh,E coli growth-1,Tat transport,phage Ecoli inh,E coli growth-2,Calb FLC
Cc1ccc(OCC(=O)N/N=C\c2c(C)[nH]n(-c3ccccc3)c2=O)c([N+](=O)[O-])c1,i,i,i,i,nt,106.2
NC(=S)NN=Cc1ccc(-c2cc(Cl)ccc2Cl)o1,nt,nt,nt,nt,i,nt
Cc1cccc(C(=O)NNC2=C(C(=O)C(F)(F)F)CCC2)c1O,i,i,i,i,i,105
Cc1ccc(C(=O)Oc2ccc(Cl)c3cccnc23)cc1[N+](=O)[O-],i,i,i,i,i,i
COc1ccccc1NC(=O)COC(=O)c1cc(C)nc2ccccc12,i,i,i,i,i,nt
O=C(Cc1ccccc1)NNC(=S)NC(=O)c1cccs1,i,i,nt,i,0.45,i
CC(O)C1CNCCN1CCc1cccc(F)c1 (stereo not drawn),nt,nt,nt,nt,i,nt
O=C(COc1cccc(C(F)(F)F)c1)N1CCN(c2ccc(O)cc2)CC1,i,i,i,i,i,i
COc1ccc(-n2nc(C(=O)NCC(=O)Nc3cc(OC)c(OC)c(OC)c3)c3ccccc3c2=O)cc1,i,i,i,i,i,i
